Screening results as filed in PubChem.
An excerpt weighted towards active compounds, which were near 2.8% of everything screened.
IDE act = human IDE activators in live cells, primary screen, fluorescence polarization, HEK cells, FAbeta-B substrate. FAbeta-B cleavage; 0% vehicle, 100% cell-free pure enzyme wells. activation, % at 5.96 µM. AID 493087, 2011. 340,000 compounds, 0.073% hits;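 active = activation above the mean of all tested compounds plus 3 SD, set per screening campaign, cut at about 17% in these data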
PP1 inh = PP1-alpha phosphatase inhibitors, primary screen, counter-screen for PP5 inhibitor project, biochemical, fluorescence, OMFP substrate, single point; 320,000 compounds, 0.9% hits; purified PP1alpha; Serine/threonine-protein phosphatase PP1-alpha catalytic subunit (Homo sapiens), P62136; inhibition, % at 6.7 µM;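 active = inhibition above the mean inhibition of all tested compounds plus 3 SD, computed separately for each screening campaign, cut at about 15% in these data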
PP5 primary = PP5 phosphatase inhibitors, primary screen, biochemical, fluorescence; Serine/threonine-protein phosphatase 5 (Homo sapiens), P53041; purified PP5c, OMFP substrate fluorescence; inhibition, % at 6.7 µM; 320,000 compounds, 0.18% hits; AID 1987, 2009;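 active = inhibition above the campaign's mean inhibition across all tested compounds plus 3 SD, cut at about 9.5% in these data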;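 also: 0% = DMSO only and 100% = 100 µM cantharidin control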
Exocytosis inh = LAMP-1 surface exposure blockers, TALL-104 cells – cell-based, flow cytometry, MLPCN library, primary screen; 360,000 compounds, 0.66% hits; inhibition, % at 10 µM; TALL-104 LAMP-1 surface exposure; cells stimulated with thapsigargin and PMA;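 active = inhibition above about 55%, limit read from the data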
SKKanGAS inh = S. pyogenes SKKanGAS growth inhibitors in kanamycin, primary screen, streptokinase expression inhibitor project, SKKanGAS strain, BacTiter-Glo luminescence; 300,000 compounds, 1.3% hits; 6 h; inhibition, % at 7.5 µM;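 active = mean replicate score, as percent of positive control median, at least 50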;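 also: strain carries kanamycin resistance gene driven by streptokinase promoter and grows in 40 µg/ml kanamycin; loss of luminescence reflects streptokinase promoter inhibition or plain growth inhibition; 0% = median of DMSO wells and 100% = positive control at its reference dose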
IDE cell inh = human IDE inhibitors in live cells, primary screen, fluorescence polarization, HEK cells, FAbetaB substrate | inhibition, % at 5.59 µM | FAbetaB cleavage | 320,000 compounds, 0.41% hits | AID 434962, 2010 | Insulin-degrading enzyme (Homo sapiens), P14735;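 active = percent inhibition above the average of all tested compounds plus 3 SD, set per screening campaign, cut at about 16% in these data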;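 also: IDE supplied by intact live HEK cells; FP after avidin binding of uncleaved biotin substrate so inhibition keeps polarization high; 0% = DMSO wells and 100% = 60 µM reference IDE inhibitor Ii1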
Active calls of the source: *; / = not tested or not shown.

SMILES	IDE act	PP1 inh	PP5 primary	Exocytosis inh	SKKanGAS inh	IDE cell inh
Cc1ccc(NC(=O)COC(=O)CCC2CCCC2)cc1S(=O)(=O)N1CCOCC1	1	/	/	-1	/	-3
Cc1ccc(S(=O)(=O)/N=C(\Sc2ccccc2)c2ccccc2)cc1	0	-2	-1	65*	-2	1
Cc1ccc(/C=N/Nc2nncc(-c3ccccc3)n2)o1	/	-3	2	0	-2	6
Cc1ccc(OCCn2c(=S)[nH]c3ccccc32)c(C(C)C)c1	1	3	5	8	101*	-4
O=C(NCc1ccc(F)cc1)c1cc(C2CCCCN2S(=O)(=O)c2ccc(F)cc2F)on1 (centres undefined)	/	/	/	6	/	/
COc1cccc(C2CC(c3cccs3)=NN2C(=O)CSc2nc3c(cnn3-c3ccc(F)cc3)c(=O)[nH]2)c1OC (centres undefined)	6	3	2	-4	57*	7
CSCCC(c1nnnn1C1CCCCC1)N1CCN(C/C=C/c2ccccc2)CC1 (centres undefined)	/	/	/	-2	/	/
CCOc1ccc(-c2nc(=S)[nH][nH]2)cc1	-14	-2	1	1	4	4
COc1ccc(C(=O)NNC(=S)NC(=O)/C=C/c2cccs2)cc1	5	-3	-2	-2	62*	-1
O=C1C=C(c2cc3ccccc3s2)C[C@@H](c2ccc(Cl)cc2)C1	-1	/	/	0	/	1
COc1ccc(Oc2nc(-c3ccccn3)nc3ccccc23)cc1	/	15	-2	-5	80*	1
COc1ccccc1NS(=O)(=O)c1cc(NC(=O)CCc2nc3ccccc3c(=O)[nH]2)ccc1C	-12	-1	1	32	2	2
O=C(NCCNC(=O)c1cc(Cl)ccc1Cl)c1ccccn1	0	-2	5	-7	4	1
O=C(O)c1ccc(-c2nc(-c3ccc(Cl)cc3Cl)cs2)cc1	1	-1	0	-4	-7	2
Cc1ccc(-n2sc3cc(F)ccc3c2=O)c(C)c1	/	/	/	42	/	/
Cc1cc(N2CCOCC2)n2nc(-c3cccc(F)c3)cc2n1	-10	-2	0	1	-1	5
NNc1nc(Nc2ccccc2)nc(Nc2ccccc2)n1	-1	5	2	0	52*	2
CCn1c(C)cs/c1=N\C(=S)Nc1ccccc1C	4	3	5	10	-1	4
Cc1[nH]n(-c2ccccc2)c(=O)c1/C=N/Nc1nncc(-c2ccccc2)n1	3	17*	1	2	-1	1
CCOC(=O)N1CCN(C(=O)C[C@@H]2C[C@@]3(C(=O)OC)CC(C)(C)CC=C3N(Cc3cccc4ccccc34)C2=O)CC1	/	/	/	-5	/	/
COc1ccc(S(=O)(=O)Oc2ccccc2C(N)=O)cc1	2	/	/	-9	/	/
CCn1c(=O)c(C(=O)NNC(=O)c2ccccc2)c(O)c2ccccc21	1	1	-1	-14	53*	3
O=C(O)CN1C(=O)/C(=C\c2cc(Br)ccc2OCc2ccc(Cl)cc2)SC1=S	-1	/	/	-10	94*	/
C=CCN(Cc1cccc(OC)c1OC)C(=O)Oc1ccccc1	1	3	1	-9	/	0
O=C(CSc1ccc(-c2ccccn2)nn1)c1ccc(F)cc1	-2	3	3	-4	-6	-4
SMILES	IDE act	PP1 inh	PP5 primary	Exocytosis inh	SKKanGAS inh	IDE cell inh
COc1ccc(Cl)cc1-n1c(=S)sc2c(=O)[nH]c(SCC(=O)C(C)(C)C)nc21	-3	17*	3	3	31	0
CC(C)CN1C(=S)SC(C)(C)C1n1oc(=O)n(-c2ccc(Cl)cc2)c1=O (centres undefined)	6	4	3	0	71*	1
COc1ccc(NC(=O)Nc2nnc(-c3ccccc3SCc3ccccc3)s2)cc1	0	19*	3	-5	3	-4
COc1ccccc1NC(=O)N(C)C[C@H]1Oc2ncc(C#CCN(C)C)cc2C(=O)N([C@H](C)CO)C[C@H]1C	/	/	/	-1	/	/
O=C(Cc1ccccc1)c1c[nH]c(C(=O)NCCCn2ccnc2)c1	/	-4	0	/	3	3
COc1ccc(Cn2c(/C=C/c3ccccc3)nc3ccccc32)cc1	13	3	4	3	14	3
O=[N+]([O-])c1cccnc1N1CCC(c2cc(-c3ccc(Cl)cc3)n[nH]2)CC1	-8	10	3	-2	73*	9
Cc1ccc(C=C2C(Cl)=C(Cl)C(Cl)=C2Cl)cc1	/	3	-1	/	78*	3
O=C(NCc1cccnc1)/C(=C/c1ccc(-c2cccc(C(F)(F)F)c2)o1)NC(=O)c1ccccc1	1	7	7	-1	-3	-3
CCN(CC(=O)NC(C)(C)C)Cc1nc2c(Br)cc(Br)cc2c(=O)[nH]1	3	1	1	1	51*	10
CCC(C)Sc1ccc([C@H]2N[C@@](Cc3ccccc3)(C(=O)OC)[C@H]3C(=O)N(C)C(=O)[C@@H]23)cc1 (some centres undefined)	2	-4	2	12	4	4
COc1ccc(/C(O)=C2/C(=O)C(=O)N(c3ccccn3)C2c2ccc(F)cc2)cc1 (centres undefined)	-1	/	/	2	8	/
Cc1ccc2nsnc2c1NC(=O)c1ccc(-c2cc(Cl)ccc2Cl)o1	5	25*	4	4	1	4
O=C1NC(=Nc2cccc(O)c2)S/C1=C\c1cccc([N+](=O)[O-])c1	5	17*	1	8	12	-1
Cc1cc(-c2ccc(/C=N/n3cnnc3)o2)c(C)c([N+](=O)[O-])c1	5	1	3	2	-8	6
Cc1ccc(SCC(=O)N2c3ccccc3Sc3ccccc32)cc1	-2	2	1	10	51*	-4
O=C(CCN1CCOCC1)N/N=C/c1cc(Br)cc(Br)c1O	5	4	0	-2	57*	-1
COc1ccccc1NC(=O)Nc1nc(CC(=O)N2CCN(c3ccccc3F)CC2)cs1	0	3	4	-5	28	-1
CCN1C/C(=C\c2cccc([N+](=O)[O-])c2)C(=O)/C(=C/c2cccc([N+](=O)[O-])c2)C1	3	/	/	83*	/	/
CCN(CC)CC(C)CNC(=O)C1(O)c2ccccc2NC(=O)N1c1ccc(Cl)c(Cl)c1 (centres undefined)	1	15*	2	2	5	0
COc1ccccc1NS(=O)(=O)c1cc(NC(=S)NCC2CCCO2)ccc1C (centres undefined)	-8	0	1	1	56*	2
